Compound activity as filed in PubChem.
Mdm2-MdmX inh: inhibitors of human Mdm2/MdmX interaction; O15151+Q00987; SaOS-2 split-luciferase Mdm2/MdmX complementation, luminescence; inhibition, % at 8 µM; 3% of 330,000 active;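 active = inhibition of at least 50% at 8 µM in the primary screen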
Target sequence (O15151 whole entry, looked up): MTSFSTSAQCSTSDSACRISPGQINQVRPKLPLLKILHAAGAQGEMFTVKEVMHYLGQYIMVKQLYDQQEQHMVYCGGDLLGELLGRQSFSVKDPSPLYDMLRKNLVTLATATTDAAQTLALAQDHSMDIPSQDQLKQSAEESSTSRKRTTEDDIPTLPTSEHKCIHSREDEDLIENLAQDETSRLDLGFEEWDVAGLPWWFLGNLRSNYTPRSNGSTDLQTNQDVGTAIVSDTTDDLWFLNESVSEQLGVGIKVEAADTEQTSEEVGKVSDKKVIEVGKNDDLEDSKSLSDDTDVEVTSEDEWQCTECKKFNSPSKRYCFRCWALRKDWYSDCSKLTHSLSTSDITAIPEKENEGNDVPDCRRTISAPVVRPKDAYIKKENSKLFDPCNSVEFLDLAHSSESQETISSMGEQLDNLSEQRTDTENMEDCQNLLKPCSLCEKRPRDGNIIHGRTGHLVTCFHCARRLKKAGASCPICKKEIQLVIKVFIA
Target sequence (Q00987 whole entry, looked up): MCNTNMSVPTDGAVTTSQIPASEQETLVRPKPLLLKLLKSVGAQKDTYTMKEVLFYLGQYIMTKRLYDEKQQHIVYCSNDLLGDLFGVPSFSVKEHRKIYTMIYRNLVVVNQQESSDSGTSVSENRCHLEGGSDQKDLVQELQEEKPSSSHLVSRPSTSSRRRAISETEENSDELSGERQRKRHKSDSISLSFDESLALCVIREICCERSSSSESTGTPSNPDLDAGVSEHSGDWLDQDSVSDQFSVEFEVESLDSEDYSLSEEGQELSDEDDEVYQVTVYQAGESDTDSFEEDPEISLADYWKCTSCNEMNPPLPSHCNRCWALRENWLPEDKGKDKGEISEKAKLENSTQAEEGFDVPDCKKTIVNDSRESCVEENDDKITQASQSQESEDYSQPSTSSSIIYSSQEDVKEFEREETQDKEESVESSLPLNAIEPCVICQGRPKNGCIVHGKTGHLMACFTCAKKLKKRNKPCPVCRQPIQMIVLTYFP
CSC inhib: cancer stem cell inhibition. cancer stem cell-like cells viability, luminescence. inhibition, % at 7.5 µM. 1.1% of 300,000 active. AID 2717; in the data active = inhibition above about 75%; inconclusive = no clear call, values can overlap the other calls; tested in HMLE shEcad cells
Jurkat NFkB inh: inhibitors of the PMA/ionomycin-induced NF-kB reporter in Jurkat cells. PMA/ionomycin-induced NF-kB luciferase reporter, luminescence. inhibition, % at 4 µM. 0.53% of 330,000 active. AID 435003; in the data active = inhibition above about 50%
aSyn UTR inh: MLPCN primary screen, SNCA 5' untranslated region. alpha-synuclein 5'UTR reporter, inhibitor activity. inhibition, % (tested at 7.5 µM). 0.82% of 300,000 active. AID 1813; in the data active = inhibition above about 60%; inconclusive = no clear call, values can overlap the other calls;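 note: H4 neuroglioblastoma cells stably carrying SNCA 5'UTR luciferase fusion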
Gli-Sufu block: antagonists of Gli-Sufu signaling; Sufu-KO-LIGHT fibroblasts, Gli luciferase reporter luminescence; 0.74% of 340,000 active; inhibition, % at 5 µM; AID 588413;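 active = inhibition above about 55%, limit read from the data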
697 NFkB inh: lowers PMA/ionomycin-induced NF-kB signal in 697 B cells | 697 B-cell NF-kB luciferase reporter, 16 h | inhibition, % at 4 µM | 0.33% of 330,000 active | AID 435022; in the data active = inhibition above about 35%
Mdm2 MdmX conf: human Mdm2/MdmX binding inhibition, confirmed; shares compounds with Mdm2-MdmX inh; luminescent assay; inhibition, % at 8 µM; 55% of 10,000 active; AID 489028; in the data active = inhibition above about 40%
Full FLuc ctr: counter-screen for Mdm2/MdmX inhibitors: full-length luciferase | inhibition, % at 8 µM | 77% of 6,200 active | SaOS-2 full-length luciferase counterscreen, luminescence | shares compounds with Mdm2-MdmX inh | AID 504607;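 active = mean inhibition at 8 µM reaching about 37%, which flags the compound as non-specific, limit read from the data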;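 note: p53-null SaOS-2 cells with luciferase driven by a doxycycline-inducible promoter; compound on cells about two nights before reading with doxycycline added after day one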
Each line names hits and unclear results; the compound was inactive in the other large screens (follow-up assays come after a bar, where shown). Shown are actives, neighbours in structure and some others; about 4.5% of the full set was active somewhere.

C=CCOc1c(Br)cc(/C=N/NC(=O)Cc2ccc(C(F)(F)F)cc2[N+](=O)[O-])cc1OC	Mdm2-MdmX inh 57 | Mdm2 MdmX conf inactive
CC(=O)Nc1ccc(C(=O)N/N=C/c2ccccc2OC(=O)c2ccc(Cl)cc2)cc1	none
O=[N+]([O-])c1cccc(-c2nc3ccc([N+](=O)[O-])cc3[nH]2)c1	none
N=c1c2c(ncn1Cc1ccco1)Oc1ccc3ccccc3c1C2c1ccccc1 (stereo not drawn)	Mdm2-MdmX inh 86.0, CSC inhib 102.1 | Mdm2 MdmX conf 55.6 | Full FLuc ctr 49.2
Cc1ccc(-c2nc3cccnc3o2)cc1NC(=O)COc1ccc(Cl)cc1C	Mdm2-MdmX inh 84.5 | Mdm2 MdmX conf inactive
CC1CCC(C(C)C)C(OC(=O)Cn2c(-c3ccc(Cl)cc3)[n+](C)c3ccccc32)C1 (stereo not drawn)	Mdm2-MdmX inh 100, aSyn UTR inh inconclusive, Gli-Sufu block 72 | Mdm2 MdmX conf 96 | Full FLuc ctr 52
Cc1ccccc1-c1c(C)oc2cc(O)ccc2c1=O	none
Oc1ccc2ccccc2c1C=NCc1cn2ccsc2n1	Mdm2-MdmX inh 51.3 | Mdm2 MdmX conf inactive
Cc1cc(NC(=O)c2ccc(C)c(C)c2)no1	none
O=C(C[C@H]1C[C@H](C(=O)N2CCOCC2)[C@@]2(CCC3CCCC3)c3[nH]c4ccc(Cl)cc4c3CCN2C1=O)NCC12CC3CC(CC(C3)C1)C2	Mdm2-MdmX inh 84.0 (no result: CSC inhib, Jurkat NFkB inh, aSyn UTR inh) | Mdm2 MdmX conf 69.5 | Full FLuc ctr inactive
Cc1nc(SCC(=O)NCCN2C(=O)CSC2=O)nc(C)c1C	none (no result: aSyn UTR inh)
Cc1cccc(NS(=O)(=O)c2ccc(NC(=O)CN(c3cc([N+](=O)[O-])ccc3C)S(C)(=O)=O)cc2)c1	Mdm2-MdmX inh 55, CSC inhib 96, aSyn UTR inh 101 | Mdm2 MdmX conf 49 | Full FLuc ctr 52
Cc1cccc(C)c1NC(=O)COc1ccc2c(C)c(Cc3ccccc3)c(=O)oc2c1C	Mdm2-MdmX inh 96.9 | Mdm2 MdmX conf inactive
CCOC(=O)C1CCN(c2nc3cc(OC)ccc3cc2C#N)CC1	none
CC(O)c1cccc(-c2ccc(CN3C[C@]4(CO)O[C@@H](CO)C[C@@H]4S3(=O)=O)cc2)c1 (stereo partly drawn)	none (no result: CSC inhib, Jurkat NFkB inh, aSyn UTR inh)
CCCOc1ccc(-c2nc(SCc3ccccc3)[nH]c(=O)c2C#N)cc1OC	none
COc1ccc(N/N=C(/N=Nc2nc(C)cc(=O)[nH]2)c2ccccc2)cc1	Mdm2-MdmX inh 54, aSyn UTR inh 85 | Mdm2 MdmX conf 77 | Full FLuc ctr inactive
O=C(Nc1cccc(-c2cn3ccccc3n2)c1)c1cc2ccccc2oc1=O	Mdm2-MdmX inh 100 | Mdm2 MdmX conf inactive
CCc1ccc(CNC(=O)C2Cc3cc(S(=O)(=O)N4CCCC4)ccc3N2C(C)=O)cc1 (stereo not drawn)	none
COc1ccc(CNCCC(c2ccc(OC(C)C)cc2)C(C)C)cc1OC (stereo not drawn)	Mdm2-MdmX inh 77 | Mdm2 MdmX conf 50 | Full FLuc ctr 67
Cc1ccc(S(=O)(=O)CCC(=O)Nc2nc(-c3ccncc3)cs2)cc1	Mdm2-MdmX inh 88 | Mdm2 MdmX conf 58 | Full FLuc ctr 37
Cc1cc(Cl)c2oc(C(=O)N(C)CCc3cnn(C)c3)c(C)c2c1	none
O=C(O)CCCCCN1C(=O)/C(=C\c2cn(-c3ccccc3)nc2-c2cccs2)SC1=S	Mdm2-MdmX inh 51, CSC inhib 103 | Mdm2 MdmX conf inactive
O=C(CSc1nc(Nc2ccccc2)nc(N2CCOCC2)n1)Nc1ccccc1Cl	Mdm2-MdmX inh 75 | Mdm2 MdmX conf inactive
Cc1c(Cc2ccccc2)c(=O)n2c([nH]c3ccccc32)c1C#N	Mdm2-MdmX inh 61.3 | Mdm2 MdmX conf 41.6 | Full FLuc ctr 57.2
CC1(C)c2ssc(=S)c2-c2ccccc2N1C(=O)CSC1=NCCS1	Mdm2-MdmX inh 51.9 | Mdm2 MdmX conf inactive
CCC(=O)NC(c1ccc(OC)cc1)c1cc(Cl)c2cccnc2c1O (stereo not drawn)	Mdm2-MdmX inh 79, CSC inhib 119, aSyn UTR inh 81 | Mdm2 MdmX conf 81 | Full FLuc ctr inactive
Cc1ccc(-c2nc3ncccc3o2)cc1NC(=O)Cc1ccc(Cl)cc1	Mdm2-MdmX inh 92.6 (no result: CSC inhib) | Mdm2 MdmX conf inactive
Cc1ccccc1NS(=O)(=O)c1ccc(C(=O)N2CCCC(C(F)(F)F)C2)cc1 (stereo not drawn)	none
CCCc1ccc(C(=O)O/N=C(\N)c2ccccn2)cc1	Mdm2-MdmX inh 62.7, aSyn UTR inh 71.7 | Mdm2 MdmX conf 70.0 | Full FLuc ctr 61.4
COc1ccc(-c2cc3nc(CCl)[nH]c(=O)c3s2)cc1	Mdm2-MdmX inh 95, aSyn UTR inh 71 | Mdm2 MdmX conf inactive
CCC(=O)Nc1ccc(Nc2nc(C)c([N+](=O)[O-])c(Nc3ccc(NC(=O)CC)cc3)n2)cc1	Mdm2-MdmX inh 63.9 | Mdm2 MdmX conf 73.8 | Full FLuc ctr 79.6
COc1ccc(CNc2cc(C)nc3ccc(OC)cc23)cc1	Mdm2-MdmX inh 52 | Mdm2 MdmX conf inactive
COc1ccc(OC(C)C(=O)N2CCCc3ccccc32)cc1 (stereo not drawn)	none
CCNS(=O)(=O)c1ccc(Br)c(C(=O)OC(C)C(=O)NCC2CCCCC2)c1 (stereo not drawn)	none (no result: CSC inhib, aSyn UTR inh)
CN1Cc2c(N3CCOCC3)nc3sc(C(=O)c4ccccc4)c(N)c3c2CC1(C)C	Mdm2-MdmX inh 58.6 | Mdm2 MdmX conf inactive
O=C(CCCN1C(=O)/C(=C/c2cccc(Br)c2)SC1=S)Nc1cccnc1	Mdm2-MdmX inh 78.3 | Mdm2 MdmX conf 78.4 | Full FLuc ctr 62.8
COc1cccc(-c2nc(-c3ccccc3)nc(N3CCN(C)CC3)c2C#N)c1	Mdm2-MdmX inh 66.4 | Mdm2 MdmX conf 53.9 | Full FLuc ctr 77.3
C/C(=N\NC(N)=S)C1=CCC2C3CC[C@H]4CC(O)CC[C@]4(C)C3CC[C@]12C (stereo partly drawn)	Mdm2-MdmX inh 75 (no result: CSC inhib) | Mdm2 MdmX conf inactive
CC(C)c1ccc(-c2csc3ncnc(N4CCN(C)CC4)c23)cc1	Mdm2-MdmX inh 58 | Mdm2 MdmX conf 57 | Full FLuc ctr 39
CCC(=O)NC(c1ccc(OC)cc1)c1c(O)ccc2ccccc12 (stereo not drawn)	Mdm2-MdmX inh 63 | Mdm2 MdmX conf 62 | Full FLuc ctr 71
O=C(c1cc(C2CC2)nc2ccccc12)N1N=C(C(F)F)CC1(O)C(F)F (stereo not drawn)	none
COC(=O)c1cc(-c2ccc(OC)c(OC)c2)c2c(=O)[nH]c(=O)n(C)c2n1	Mdm2-MdmX inh 50 (no result: Gli-Sufu block) | Mdm2 MdmX conf inactive
c1ccc2c(c1)nc1n2CCN1CCN1CCCC1	none
CCCCn1c(CCl)nc2cc(S(=O)(=O)N3CCOCC3)ccc21	Mdm2-MdmX inh 88 (no result: aSyn UTR inh) | Mdm2 MdmX conf 53 | Full FLuc ctr inactive
